From PubChem BioAssay
An excerpt weighted towards active compounds, which were near 4.2% of everything screened.
12-LOX inh: ALOX12 (human) lipoxygenase inhibition; AID 1671190; purified 12hLO, xylenol orange hydroperoxide absorbance; P18054; 580,000 compounds, 1.1% hits; Potency, µM (series often up to 108 µM), without a hit: at the top dose activity change, negative = inhibition, actives largely listed as inhibitors
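Purified human 12hLO at 150 nM in 25 mM Hepes, 0.01% Triton X-100, pH 7.0, preincubated 15 min at room temperature with compound. Reaction started with 40 uM arachidonic acid, 30 min at room temperature. Hydroperoxide measured by Fe-xylenol orange, 573/405 nm absorbance ratio.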
Sfp inh: blocks B. subtilis Sfp PPTase activity; Potency, µM, inactives show largest response in the series, negative = inhibition, hits mostly inhibitors; Q9F4F7; 310,000 compounds, 3.5% hits; Biochemical Sfp PPTase activity, qHTS;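 note: the enzyme is Sfp with the accession as filed and its product quenches rhodamine fluorescence; 0% = enzyme reaction without inhibitor and -100% = no enzyme wells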
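With Hepes-Na pH 7.6 buffer containing 10 mM MgCl2, Sfp (15 nM) modified BHQ-2-YbbR (12.5 uM) using rhodamine-CoA (5 uM). Two reads 30 minutes apart at 525/598 nm yielded each well's rate.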
PLK1 PBD inh: PLK1 (human) polo-box domain binding inhibition; P53350; Plk1 PBD binding of FITC phosphopeptide, fluorescence polarization; Potency, µM, for the others: max response, negative = inhibition, hits mostly inhibitors; 360,000 compounds, 2.8% hits; note: series mostly up to about 57 µM; nearly all actives have a fitted effect of over 65% in size
Target sequence (P53350 whole entry, looked up, the tested form may be a part): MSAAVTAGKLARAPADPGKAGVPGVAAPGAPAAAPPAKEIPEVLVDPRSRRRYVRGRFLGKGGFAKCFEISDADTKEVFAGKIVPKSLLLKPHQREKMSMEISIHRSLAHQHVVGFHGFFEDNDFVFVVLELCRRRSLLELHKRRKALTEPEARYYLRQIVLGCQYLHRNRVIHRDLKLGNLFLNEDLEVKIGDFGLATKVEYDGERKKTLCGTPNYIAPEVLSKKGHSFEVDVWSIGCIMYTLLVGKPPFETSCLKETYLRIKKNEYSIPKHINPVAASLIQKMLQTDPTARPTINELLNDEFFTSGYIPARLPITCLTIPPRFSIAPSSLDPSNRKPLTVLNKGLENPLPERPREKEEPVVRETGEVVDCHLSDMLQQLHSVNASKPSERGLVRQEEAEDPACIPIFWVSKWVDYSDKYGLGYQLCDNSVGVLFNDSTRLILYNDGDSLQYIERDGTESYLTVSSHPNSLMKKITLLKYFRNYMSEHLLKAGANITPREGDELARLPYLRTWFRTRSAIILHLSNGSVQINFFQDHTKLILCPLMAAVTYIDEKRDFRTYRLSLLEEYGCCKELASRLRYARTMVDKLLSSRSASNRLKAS
VDR inh: blocks the human vitamin D receptor | VDR-SRC2-3 peptide fluorescence polarization, 2 h | AID 504847 | Potency, µM, without a hit: max response, negative = inhibition, most hits filed as inhibitors | P11473 | 400,000 compounds, 0.93% hits
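VDR–SRC2-3 interaction, FP format. Cmpds 23 nl via pintool, brief spin, 2 h ambient incubation.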
TbPYK confirm: Trypanosoma brucei pyruvate kinase inhibition, cherry-pick confirmation; 890 compounds, 67% hits; shares compounds with PLK1 PBD inh; Potency, µM (titrated, usually from 76.9 µM), without a hit: at the highest dose activity change, negative = inhibition, actives largely listed as inhibitors; recombinant TbPYK, Kinase-Glo ATP luminescence; note: nearly all actives have a fitted effect of over 70% in size
TbPYK ADP-Glo: orthogonal confirmation of Trypanosoma brucei pyruvate kinase inhibitors. shares compounds with PLK1 PBD inh. 890 compounds, 62% hits. recombinant TbPYK, ADP-Glo luminescence, 60 min. Potency, µM (titrated, usually from 76.9 µM), for the others: at the highest dose activity change, negative = inhibition, usual class: inhibitors; note: nearly all actives have a fitted effect of over 75% in size
* hit, by the source's call; i = inactive; ? = inconclusive; / = not tested or not shown; ! = repeats disagree; [ ] = dose if it differs, or a comment. Calls come from the whole dose curve; as a rule, active = well fitted curve in the direction sought with a large enough effect; inconclusive = small, poorly fitted or top-dose-only effect, or another doubt; inactive = no such curve, though single readings can be large; an effect the other way counts as inactive or inconclusive. Unless noted, % is set by controls: 0 for no effect and ±100 for the full control effect; potency is the fitted concentration of half-maximal effect.

SMILES | 12-LOX inh | Sfp inh | PLK1 PBD inh | VDR inh | TbPYK confirm | TbPYK ADP-Glo
CN1CCc2c(sc3c2C(=O)NC(c2cccc(OC(=O)c4cccs4)c2)N3)C1 (stereo not given) | -4% | -30% | -2% | ? | / | /
O=C(CN1CCN(c2ccc(O)cc2)CC1)Nc1ccccc1C(=O)NCCc1ccccc1 | ? | / | 3% | -3% | 2.5µM* | 5µM*
COc1ccc(CNC(=O)CN2CCN(C(c3ccccc3)c3ccccc3)CC2)cc1 | ? | -27% | -13% | 0% | / | /
CN(C)CCNC(=O)[C@H]1C[C@@H](O)[C@H](O)[C@@H]2N=C(Nc3ccc(Cl)cc3)S[C@@H]21 | -4%[176 µM] | / | / | / | / | /
CC1=CC(=O)C=CC1=Nc1ccc(N(C)C)cc1 | 7.9µM* | / | ? | / | 22µM* | -16%
CC1=CC(=O)C(Sc2ccc(C)cc2)=CC1=O | 1.1µM* | / | 0.84µM* | / | 1.3µM* | 2.5µM*
NC(=O)CSc1nnc(Cn2c(=O)sc3ccccc32)n1-c1ccccc1 | 366% | 23% | -14% | -22% | / | /
Cc1ccc(O)c(N=Nc2ccccc2)n1 | ? | ? | -8% | 0% | 10µM* | 15%
Cc1ccc(CN2CCN(/N=C/c3ccc(O)c(O)c3)CC2)cc1 | ? | -74% | ? | -19% | 14µM* | 16µM*
O=C(NCc1ccco1)c1ccc2c(c1)N(C(=O)c1ccc(F)cc1)CC2 | 8% | / | / | / | / | /
N#CC1=C(S)N(c2ccccc2)C(c2ccco2)NC1=O (stereo not given) | ? | ? | 8% | -7% | / | /
Cc1ccccc1C(=O)N[C@H](C(=O)N1CCC[C@H]1C(=O)NC1CCCC1)C1CCCCC1 | -1% | / | / | / | / | /
CCC(=O)C1CCCN(C(=O)CCc2nnc(-c3ccc(C(C)=O)s3)o2)C1 (stereo not given) | 1% | 16% | -4% | 25% | / | /
CC(C)(C)CN[C@@H](Cn1cc(F)c(=O)[nH]c1=O)C(=O)O | 6%[176 µM] | / | / | / | / | /
O=C(NCC1CCCO1)c1sc(=S)n2c1[nH]c(=O)c1ccc(C(=O)N3CCCCC3)cc12 (stereo not given) | -24% | -9% | -19% | -25% | ? | ?
CC(=O)/C(=N\Nc1ccc(C)cc1)Sc1nncn1C | -5% | ? | -4% | -2% | 4.5µM* | 13µM*
CCCCCC(=O)NNC(=S)NC(=O)c1cccc([N+](=O)[O-])c1 | ? | ? | 15µM* | ? | 11µM* | 14µM*
O=C(OCc1nnc(-c2ccccc2)o1)c1cc(=O)c2ccccc2o1 | 7% | 8% | -12% | -9% | / | /
COC(=O)C1=C(C(=O)OC)C(C(=O)OC)C(C(=O)OC)C(C(=O)OC)(C(=O)OC)C(C(=O)OC)=C1C(=O)OC (stereo not given) | -18% | / | 11µM* | 40µM* | 28µM* | 35µM*
CCc1cccc(C)c1NC(=O)C1CCCN(S(=O)(=O)c2cccc3nsnc23)C1 (stereo not given) | -8% | / | / | -3% | / | /
O=[N+]([O-])c1cnc(Sc2ccncn2)c([N+](=O)[O-])c1 | ? | / | 1.2µM* | / | -90% | ?
COc1ccc(-c2cc(C(F)(F)F)n3ncc(C(=O)NCC4CCCO4)c3n2)cc1OC (stereo not given) | i | 20% | -18% | -11% | / | /
CCCCC/C=C\C/C=C\CCCCCCCC(=O)O | -13%[12.5 µM] | 3% | / | -14% | / | /
CN(C)c1ccc(/C=C/c2ccc3ccccc3[n+]2C)cc1 | -25% | -22% | 11% | 20% | ? | 2%
Clc1ccc(N=c2ssnc2Cl)cc1 | ? | 4µM* | 1.9µM* | 25µM* | 7.9µM* | 10µM*
SMILES | 12-LOX inh | Sfp inh | PLK1 PBD inh | VDR inh | TbPYK confirm | TbPYK ADP-Glo
Cc1ccc(C2=CSC3=NCCN23)c(C)c1 | ? | -26% | ? | -3% | 13µM* | 16µM*
Cc1ccc(-c2nc3ccccc3n2C)o1 | -7% | 35µM* | -11% | -19% | ? | -7%
Cc1ccc(/C=C/C(=O)NCc2ccc(S(N)(=O)=O)cc2)o1 | -13% | 3.5µM* | 27µM* | 89µM* | 6.3µM* | 1.6µM*
COc1ccc(/C=C2/SC(=S)N(NS(=O)(=O)c3ccccc3)C2=O)cc1 | ? | 3% | ? | ? | / | /
CC1=CC(C)(C)NC(=S)N1c1ccccc1C | -26% | -3% | -14% | 0% | / | /
CC(=O)c1ccc2c(c1)C1C=CCC1C(c1ccncc1)N2 (stereo not given) | ? | -28% | -16% | -16% | / | /
Cc1cc(C)cc(C(=O)N2CCN(C3CCN(CCc4ccccc4)C3=O)CC2)c1 (stereo not given) | 55% | / | / | / | / | /
CCC(CC)C(=O)Nc1cccc(C(=O)NCc2ccco2)c1 | -7% | -61% | -6% | -4% | -8% | -15%
Cc1cc(N2CCOCC2)ccc1/C=C1/SC(=O)NC1=O | -1% | -22% | -11% | -8% | ? | 40µM*
COCCN=C1NN=C(c2ccc(C)c([N+](=O)[O-])c2)CS1 | -3% | -26% | 27µM* | ? | ? | ?
N#CC1=C(N)OC2=C(C(=O)CC(c3ccccc3)C2)C1c1ccc2c(c1)OCO2 (stereo not given) | -20% | -6% | 5% | ? | / | /
Cn1c2ccccc2c2ccc3c(c21)C(=O)C=CC3=O | ? | / | 12µM* | 25µM* | -28% | -21%
COC1=CC(=O)C(C2CC(=O)c3c(O)cc(O)cc3O2)=CC1=O (stereo not given) | ? | / | 4.2µM* | 79µM* | 16µM* | 28µM*
COc1ccc2[nH]c(=S)[nH]c2c1 | ? | -1% | -11% | 5% | / | /
O=C(C1CC(=O)N(c2ccc3c(c2)OCCO3)C1)N1CCN(Cc2ccccc2)CC1 (stereo not given) | 16% | / | 0% | -6% | / | /
C=CCN(CC=C)C(=O)Nc1cccc(C(C)=O)c1 | 27% | / | / | / | / | /
O=C(Nc1ccc(-c2ccc([N+](=O)[O-])cc2)cc1)c1ccccc1F | -8% | -9% | -2% | -16% | / | /
O=C(O)CCc1ccc(-c2ccc(Cl)cc2)o1 | ? | 20µM* | ? | ? | ? | ?
CNC(=O)CCn1ncc2cc(OCc3ccccc3-c3ccccc3COC)ccc21 | 1%[176 µM] | / | / | / | / | /
CN(C)c1ccc(/C=C/c2ccc3c4ccccc4ccc3[n+]2-c2ccccc2)cc1 | ? | 14µM* | -15% | 46% | 32µM* | 7%
CN(NC1OC(=O)c2ccccc21)c1ncc(C(F)(F)F)cc1Cl (stereo not given) | 35% | 7% | -8% | 7% | / | /
CC(C)(C)OC(=O)N1O[C@H]2CC1[C@@H]1[C@@H]2N=NN1CCc1ccncc1 | 17% | / | -5% | -18% | 7.9µM* | 14µM*
COc1ccc(N2C(=O)/C(=C/N(C)C)NC2=S)cc1 | -12% | 56µM* | -7% | 9% | 5.6µM* | 13µM*
CCc1ccc(NC(=O)NCC2CCN(c3ccc(OC)cc3)C2)cc1 (stereo not given) | -8% | 10% | -10% | 2% | ? | -29%
Cc1ccc(/C=C2/NC(=O)N(Cc3ccccc3)C2=O)o1 | 32µM* | ? | 34% | 89µM* | 16µM* | 32µM*
Cc1sc(NC(=O)COc2ccccc2Cl)c(C(N)=O)c1C | 2% | / | / | / | / | /
CCn1c(CCNC(=O)c2cccs2)nnc1SCC(=O)c1ccc(OC)cc1 | ? | / | ? | -13% | 0.89µM* | 14µM*
